{
  "source": "PubChem BioAssay AID2129",
  "about": "(The Scripps Research Institute Molecular Screening Center, 2009)",
  "note": "Among all 320,000 compounds or so, about 2,200 (0.69%) were called active. This is one part of a sample in which actives are shown more often than they occur.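 Rule for the calls: active = inhibition above the mean of all tested compounds plus 3 SD, cutoff set per campaign (cut at about 30% in these data); inactive = the rest.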",
  "data": [
    {"biological_target": "Bcl-2-like protein 1 (Homo sapiens) (UniProt Q07817)", "sequence (Q07817 whole entry, looked up)": "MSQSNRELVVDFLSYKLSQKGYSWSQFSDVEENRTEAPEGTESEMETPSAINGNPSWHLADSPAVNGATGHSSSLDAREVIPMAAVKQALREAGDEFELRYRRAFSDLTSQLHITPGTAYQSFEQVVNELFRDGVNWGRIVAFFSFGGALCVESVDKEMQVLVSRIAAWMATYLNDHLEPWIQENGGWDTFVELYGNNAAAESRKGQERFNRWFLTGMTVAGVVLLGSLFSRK", "experiment": "inhibitors of human Bcl-xL, primary screen, biochemical, fluorescence polarization, HTS (AID 2129);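 note: 0% = DMSO wells and 100% = unlabeled Bim-BH3 peptide competitor; inhibitors lower millipolarization by displacing the labeled peptide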", "conditions": "GST-Bcl-xL / FITC-Bim BH3 peptide fluorescence polarization; at 10.9 µM; stronger effect = higher value", "values": [
      {"smiles": "COc1cccc(N2C(=O)NC(=O)/C(=C\\c3cn(C)c4ccccc34)C2=O)c1", "inhibition": "36.2% (active)"},
      {"smiles": "COc1ccc(N2C(=O)/C(=C/c3ccco3)C(=O)NC2=S)cc1", "inhibition": "32.5% (active)"},
      {"smiles": "Cc1ccccc1N1C(=O)NC(=O)/C(=C\\c2cc(C)n(C)c2C)C1=O", "inhibition": "2.98% (inactive)"},
      {"smiles": "CC(=NC1CCN(Cc2ccccc2)CC1)c1c(O)n(C)c(=O)n(C)c1=O", "inhibition": "14.7% (inactive)"},
      {"smiles": "O=C1NC(=O)N(c2ccccc2)C(=O)/C1=C/c1ccc([N+](=O)[O-])s1", "inhibition": "26.3% (inactive)"},
      {"smiles": "Cc1cc(/C=C2/C(=O)NC(=O)N(Cc3ccco3)C2=O)c(C)n1-c1ccc(C(=O)O)cc1", "inhibition": "-1.1% (inactive)"},
      {"smiles": "N#CC1=C(N)Oc2c(c(=O)oc3ccccc23)C1c1ccccc1OC(=O)c1cccs1", "note": "(stereo not given)", "inhibition": "3.02% (inactive)"},
      {"smiles": "CCNc1nc2[nH]c(=O)c3c(c2s1)OC(N)=C(C#N)C3c1cccs1", "note": "(stereo not given)", "inhibition": "30.4% (active)"},
      {"smiles": "COc1ccc(CN2C(=O)NC(=O)/C(=C\\c3ccc(OC)c(OC)c3OC)C2=O)cc1", "inhibition": "-7.16% (inactive)"},
      {"smiles": "Cc1cccc(NC(=O)OC2CN3CCC2CC3)c1", "note": "(stereo not given)", "inhibition": "-2.32% (inactive)"},
      {"smiles": "Cc1ccc(N(C)C(=O)Oc2cccc3ccc(C)nc23)cc1", "inhibition": "0.48% (inactive)"},
      {"smiles": "Cc1ccc2c(c1)C1CN(C)CCC1N2C(=O)Cn1nnc(-c2ccccc2F)n1", "note": "(stereo not given)", "inhibition": "4.75% (inactive)"},
      {"smiles": "Cc1ccc(-n2c(O)c(C=NCC3CCCO3)c(=O)[nH]c2=O)c(C)c1", "note": "(stereo not given)", "inhibition": "-2.2% (inactive)"},
      {"smiles": "O=c1c2ccccc2nc(/C=C/c2ccc(F)cc2)n1-c1ccccc1O", "inhibition": "0.24% (inactive)"},
      {"smiles": "NCCc1c[nH]c2ccc(O)cc12", "inhibition": "4.75% (inactive)"}
    ]}
  ]
}
